The text below walks through data of PubChem BioAssay (NCATS).

Assay [1] in a line: qHTS of pediatric cancer cell lines to identify multiple opportunities for drug repurposing: Primary screen for SJ-GBM2 cells (AID 1347091). The conditions noted are these: SJ-GBM2 viability, CellTiter-Glo luminescence, 48 h; series mostly up to 46 µM. The essentials: (§1)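 Cell viability, CellTiter-Glo luminescence; 500-1,000 cells/well, 8- or 11-point titration, 48 h compound exposure at 37 degrees C, 5% CO2. Controls: DMSO neutral, bortezomib 2.3 µM final as positive.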
A general note: In qHTS, concentration-response curves come from the screen itself.

Assay [2] in a line: qHTS of pediatric cancer cell lines to identify multiple opportunities for drug repurposing: Primary screen for A673 cells (AID 1347092). Further: nearly all actives have a fitted effect of over 45% in size. The conditions noted are these: A673 Ewing sarcoma viability, CellTiter-Glo ATP luminescence, 48 h; series mostly up to 46 µM. The essentials: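 48 h compound exposure, A673, 500-1,000 cells/well, 37 degrees C/5% CO2. MIPE: 11-point, 0.78 nM-46 µM; NPC: 8-point, 0.59 nM-46 µM (final). Readout CellTiter-Glo luminescence after 15 min RT.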

The nature of assay [3]: qHTS of pediatric cancer cell lines to identify multiple opportunities for drug repurposing: Primary screen for SK-N-MC cells (AID 1347093). Particulars: SK-N-MC viability, CellTiter-Glo luminescence, 48 h; series mostly up to 46 µM. The essentials:
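Metabolically active cells were quantified by ATP-dependent luminescence (CellTiter-Glo, 15 min at room temperature) following 48 h treatment. Cells had been plated at 500-1,000 per well and settled for 5 h beforehand.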

Assay [4] can be described thus: qHTS of pediatric cancer cell lines to identify multiple opportunities for drug repurposing: Primary screen for NB-EBc1 cells (AID 1347095). Particulars: NB-EBc1 neuroblastoma viability, CellTiter-Glo luminescence, 48 h; series mostly up to 46 µM. A digest of the protocol:
(§2)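 CRCs from 8- or 11-point titrations (lowest final 0.59 nM NPC, 0.78 nM MIPE). Cell viability: CellTiter-Glo after 48 h incubation, 15 min room-temperature development, luminescence imaging.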

Assay [5] is described as follows: qHTS of pediatric cancer cell lines to identify multiple opportunities for drug repurposing: Primary screen for SK-N-SH cells (AID 1347098). Further: nearly all actives have a fitted effect of over 65% in size. Particulars: SK-N-SH viability, CellTiter-Glo luminescence, 48 h; series mostly up to 57 µM. The essentials: (§3)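 Cells (500-1,000/well) rested 5 h, then received compounds for 48 h; metabolically active cells were measured by CellTiter-Glo luminescence. Final concentrations spanned up to 46 µM (MIPE, 11-point) or 0.59 nM-46 µM (NPC, 8-point) in primary screens, 11-point in follow-ups.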

Assay [6] is described as follows: qHTS of pediatric cancer cell lines to identify multiple opportunities for drug repurposing: Primary screen for NB1643 cells (AID 1347099). Further: nearly all actives have a fitted effect of over 50% in size. Particulars: NB1643 neuroblastoma viability, CellTiter-Glo luminescence, 48 h; series mostly up to 46 µM. A digest of the protocol:
as §2

Assay [7] can be described thus: qHTS of pediatric cancer cell lines to identify multiple opportunities for drug repurposing: Primary screen for Rh18 cells (AID 1347102). Further: nearly all actives have a fitted effect of over 65% in size. Particulars: Rh18 rhabdomyosarcoma viability, CellTiter-Glo luminescence, 48 h; series mostly up to 46 µM. The essentials:
as §3

A short description of assay [8]: qHTS of pediatric cancer cell lines to identify multiple opportunities for drug repurposing: Primary screen for OHS-50 cells (AID 1347103). Further: nearly all actives have a fitted effect of over 40% in size. The conditions noted are these: OHS-50 osteosarcoma viability, CellTiter-Glo luminescence, 48 h; series mostly up to 57.3 µM. A digest of the protocol: as §3
Assay [9] is described as follows: qHTS of pediatric cancer cell lines to identify multiple opportunities for drug repurposing: Primary screen for RD cells (AID 1347104). Further: nearly all actives have a fitted effect of over 55% in size. Particulars: RD rhabdomyosarcoma viability, CellTiter-Glo luminescence, 48 h; series mostly up to 46 µM. A digest of the protocol: as §2
The nature of assay [10]: qHTS of pediatric cancer cell lines to identify multiple opportunities for drug repurposing: Primary screen for DAOY cells (AID 1347090). Further: nearly all actives have a fitted effect of over 55% in size. Particulars: DAOY medulloblastoma viability, CellTiter-Glo luminescence, 48 h; series mostly up to 46 µM. The essentials: as §1
The nature of assay [11]: qHTS of pediatric cancer cell lines to identify multiple opportunities for drug repurposing: Primary screen for BT-37 cells (AID 1347094). Particulars: BT-37 viability, CellTiter-Glo luminescence, 48 h; series mostly up to 57.3 µM. The essentials: as §2
A short description of assay [12]: qHTS of pediatric cancer cell lines to identify multiple opportunities for drug repurposing: Primary screen for LAN-5 cells (AID 1347100). The conditions noted are these: LAN-5 neuroblastoma viability, CellTiter-Glo luminescence, 48 h; series mostly up to 46 µM. A digest of the protocol: as §3
The nature of assay [13]: qHTS of pediatric cancer cell lines to identify multiple opportunities for drug repurposing: Primary screen for Saos-2 cells (AID 1347097). Further: nearly all actives have a fitted effect of over 40% in size. The conditions noted are these: Saos-2 viability, CellTiter-Glo ATP luminescence, 48 h; series mostly up to 46 µM. The essentials: as §2
A short description of assay [14]: qHTS of pediatric cancer cell lines to identify multiple opportunities for drug repurposing: Primary screen for BT-12 cells (AID 1347101). Further: nearly all actives have a fitted effect of over 25% in size. Particulars: BT-12 viability, CellTiter-Glo luminescence, 48 h; series mostly up to 57.3 µM. The essentials:
as §3

A short description of assay [15]: qHTS of pediatric cancer cell lines to identify multiple opportunities for drug repurposing: Primary screen for U-2 OS cells (AID 1347096). Further: nearly all actives have a fitted effect of over 50% in size. The conditions noted are these: U-2 OS viability, CellTiter-Glo luminescence, 48 h; series mostly up to 46 µM. The essentials: as §3

Results filed as inconclusive are left out. Active and inactive are the calls of the source. The call rests on the fitted dose curve; in most records, active means well fitted curve in the direction sought with a large enough effect; inconclusive means small, poorly fitted or top-dose-only effect, or another doubt; inactive means no such curve, though single readings can be large; an effect the other way counts as inactive or inconclusive.
Potency means the concentration at half of the fitted maximal effect.

Take `Cc1cc(CN2CCN(c3c(Br)cnc4nc(-c5ccc(N6CCN(C)CC6)cc5)[nH]c34)CC2)no1`: the Potency in [1] was 5.9 µM (active); in assay [2], 23.5 µM (active); in assay [3], 1.18 µM (active); in assay [4] it was 2.35 µM (active); in assay [5], 21.5 µM (active); in assay [6] it was 16.6 µM (active). The Potency in assay [7] is 20.9 µM (active); in assay [8], 30.6 µM (active); in [9], 26.4 µM (active).

For `Cc1cn2c(-c3cn[nH]c3)cnc2c(Nc2ccc(C(=O)N3CCNCC3)cc2F)n1`, the Potency in [10] was 18.7 µM (active); in assay [2], 14.8 µM (active); in assay [3] it was 1.66 µM (active); in assay [11], 17.2 µM (active); in [5], 24.1 µM (active); in assay [6] it was 18.7 µM (active). The Potency in assay [12] was 16.6 µM (active); in assay [7], 16.6 µM (active); in [8], 13.7 µM (active); in assay [9], 16.6 µM (active).

As for `CNC(=O)c1ccc(-c2cnc3ncc(Cc4ccc5ncccc5c4)n3n2)cc1F`, the Potency entry in assay [11], in assay [13], in [5], in [6], in [14] and in assay [7] was “inactive” each time. In addition, in [8], the Potency entry is “inactive”.

As to `CC(C)Nc1cc(C(F)(F)F)cc2nc(NC(=O)c3cccnc3)nn12`, the Potency result in assay [10], in assay [11], in [4], in [15], in assay [12] and in assay [14] was “inactive” in each case. Besides, the Potency result in assay [8] and in assay [9] was “inactive” each time. Also, in assay [3], the Potency was 16.6 µM (active).

With `CC[C@@H]1C(=O)N(C)c2cnc(Nc3ccc(C(=O)NC4CCN(C)CC4)cc3OC)nc2N1C1CCCC1`, the Potency in assay [1] is 0.0372 µM (active); in assay [2], 0.0372 µM (active); in [11] it was 0.172 µM (active); in assay [4], 0.148 µM (active); in assay [15] it was 14.8 µM (active); in assay [13], 0.0469 µM (active). Besides, the Potency in assay [5] is 2.41 µM (active); in assay [6] it was 1.32 µM (active); in assay [12], 0.0332 µM (active); in assay [14], 0.172 µM (active); in assay [8], 0.0544 µM (active); in assay [9], 0.059 µM (active).

For `Cc1cccc(C=NNc2cc(N3CCOCC3)nc(OCCc3ccccn3)n2)c1`, the Potency in assay [1] was 1.32 µM (active); in assay [2], 7.43 µM (active); in [5], 24.1 µM (active); in assay [6], 16.6 µM (active); in assay [8] it was 24.3 µM (active).

Regarding `COc1cc(C(=O)N2CCC(N3CCN(C)CC3)CC2)ccc1Nc1ncc2c(n1)N(C)c1ccccc1C(=O)N2C`, the Potency is 18.7 µM (active) in assay [1]; 11.8 µM (active) in [2]; 10.5 µM (active) in [3]; 15.3 µM (active) in [11]; 16.6 µM (active) in assay [4]; 10.5 µM (active) in assay [13]. Further, the Potency in [5] is 21.5 µM (active); in [6] it was 9.35 µM (active); in [12] it was 5.26 µM (active); in assay [7] it was 11.8 µM (active); in assay [8], 7.69 µM (active); in assay [9], 14.8 µM (active). The Potency entry in assay [15] was “inactive”.

With `CN(C1CCc2c(c3ccccc3n2CC(=O)O)C1)S(=O)(=O)c1ccc(F)cc1` (stereo not given), the Potency in [10] was 5.9 µM (active); in assay [2], 0.935 µM (active); in assay [3] it was 0.935 µM (active); in assay [6], 1.32 µM (active); in [12] it was 5.26 µM (active). The Potency entry in [15] and in assay [13] was “inactive” throughout.

For `Cc1cc(Nc2nc(N[C@@H](C)c3ccc(F)cc3)c(C#N)cc2F)n[nH]1`, the Potency is 1.18 µM (active) in assay [2]; 0.743 µM (active) in assay [3]; 0.662 µM (active) in assay [4]; 2.35 µM (active) in [13]; 3.41 µM (active) in assay [5]; 0.935 µM (active) in [6]. Also, the Potency in [7] was 5.9 µM (active). The Potency entry in assay [14] is “inactive”.
